From PubChem BioAssay
Compounds with a hit are over-represented: about 4.2% of the library has one in this group of screens.
CHOP inh = inhibitors of CHOP promoter induction, primary screen, cell-based, unfolded protein response, luciferase reporter. CHO-K1 CHOP-promoter luciferase, tunicamycin-induced, 15-18 h. inhibition, % at 10 µM. 220,000 compounds, 3.8% hits. AID 2732, 2010;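 active = compounds that reduced the stress-induced luciferase reporter signal by more than about 70% of percent inhibition, limit read from the data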
S1P4 ag = S1P4 receptor agonists, primary screen, cell-based | 220,000 compounds, 0.35% hits | activation, % at 4.98 µM | S1P4-expressing cell line, agonist reporter assay | AID 1509, 2009; in the data active = activation above about 11%
Target sequence (O95977 whole entry, looked up): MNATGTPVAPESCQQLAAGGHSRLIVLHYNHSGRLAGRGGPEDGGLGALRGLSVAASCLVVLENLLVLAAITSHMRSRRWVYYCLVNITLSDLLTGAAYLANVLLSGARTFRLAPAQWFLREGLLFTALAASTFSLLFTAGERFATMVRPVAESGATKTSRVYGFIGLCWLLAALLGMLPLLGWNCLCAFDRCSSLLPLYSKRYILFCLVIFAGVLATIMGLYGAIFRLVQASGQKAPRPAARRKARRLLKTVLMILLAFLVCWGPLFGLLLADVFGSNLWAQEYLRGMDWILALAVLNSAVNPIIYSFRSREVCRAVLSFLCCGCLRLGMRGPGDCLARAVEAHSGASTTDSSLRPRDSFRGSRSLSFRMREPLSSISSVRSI
S1P4 antag = S1P4 receptor antagonists, primary screen, cell-based; Sphingosine 1-phosphate receptor 4 (Homo sapiens), O95977; S1P4-expressing cells, antagonist mode, reporter read-out; inhibition, % at 4.98 µM; 220,000 compounds, 0.26% hits; AID 1510, 2009; in the data active = inhibition above about 29%
Hsp70 act = Hsp70 transcriptional activators, primary screen, cell-based, HeLa, Hsp70 promoter luciferase, luminescence, 10 µM; 200,000 compounds, 0.04% hits; HeLa Hsp70 promoter luciferase reporter; scaled: vehicle 0, proteasome-inhibitor control 100%; activation, % at 10 µM; AID 1203, 2008;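 active = activation above the mean across all tested compounds plus 3 SD, cutoff set per campaign, cut at about 5.5% in these data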
Numbers stand for hits; – = inactive; · = no result given.

SMILES	CHOP inh	S1P4 ag	S1P4 antag	Hsp70 act
Fc1ccc(/C=C\c2nccc3c2[nH]c2ccccc23)cc1	90.3	–	–	–
CN(C)/N=C/c1ccc(N2CCOCC2)cc1	–	–	–	–
CCn1nc(C)c(CNC(=O)CC2C(=O)NCCN2CC(C)C)c1C (stereo unspecified)	–	–	–	–
CCOC(=O)c1sc(Nc2cccc(Cl)c2)nc1C	–	–	–	·
O=S(=O)(c1ccc2nc(-c3ccccc3)[nH]c2c1)N1CCN(c2ccc(Cl)cc2)CC1	105	–	–	–
Cc1nn(-c2ccccc2)c(Cl)c1/C=N/NC(=O)OC(C)(C)C	–	–	–	–
CCOC(=O)/C(=N\Nc1cccc(C(F)(F)F)c1)N(CCOC)CCOC	–	–	–	–
CC(C)(C)C(=O)Oc1ccc2cc(-c3ccc4ccccc4n3)c(=O)oc2c1	–	–	–	–
CC(C)(CNS(=O)(=O)c1ccc2c(c1)OCCO2)N1CCOCC1	–	–	–	–
S=C(Nc1ccc2nsnc2c1)NC1CCCCC1	–	–	–	–
CC(C)c1ccc(S(=O)(=O)Nc2ccc(SC(F)F)cc2)cc1	101.1	–	–	–
Cc1ccc(C)c(OCC(=O)N/N=C/c2c(C)nn(-c3ccccc3)c2Cl)c1	83.0	–	–	–
Cc1c(NC(=O)Cn2[nH]c(=O)c3ccccc3c2=O)c(=O)n(-c2ccccc2)n1C	–	–	–	–
COC(=O)c1cc(NC(=O)c2cccc(Cl)c2)c(=O)oc1/C=C/Nc1cc(C)cc(C)c1	–	–	–	–
NC(=NC(=O)c1ccc(OCC(F)(F)F)nc1)c1ccc(Cl)cc1	81.7	–	–	·
CCOC(=O)C1(CC2CC2)CCN(Cc2cn[nH]c2-c2ccccc2)CC1	–	–	–	–
C[C@H](NC(=O)c1[nH]cnc1C(=O)Nc1ccccc1)C(=O)OC(C)(C)C	–	·	·	·
CS(=O)(=O)N1CCN(c2ccc(NC(=O)c3ccc(-c4ccc(Cl)cc4)o3)cc2)CC1	75.2	–	–	–
Cc1cc(C2=NNC(=NC3CC3)SC2)c(C)n1Cc1ccco1	95.5	–	–	–
O=C1c2ccccc2-c2nnc(-c3ccc(F)cc3)cc21	–	–	–	–
CC1(C)CC(=O)C(C2C3=C(CC(C)(C)CC3=O)Oc3ccc4ccccc4c32)C(=O)C1 (stereo unspecified)	77	–	–	–
NC(=O)c1c(-c2ccc(Cl)cc2Cl)csc1NC(=O)Cc1ccccc1	73	–	–	–
O=C(Nc1ccc(S(=O)(=O)N2CCCC2)cc1)c1ccc(CN2CCc3ccccc3C2)cc1	70.0	–	–	–
CCOC(=O)c1cc2c(=O)n3ccccc3nc2n(CC2CCCO2)c1=NC(C)=O (stereo unspecified)	·	17.9	–	–
CCOc1[nH]n(-c2ccccc2)c(=O)c1C=NCc1cccnc1	–	–	–	–
SMILES	CHOP inh	S1P4 ag	S1P4 antag	Hsp70 act
Cc1csc(SC(C)C(=O)Nc2ccc(S(=O)(=O)N3CCCC3)cc2)n1 (stereo unspecified)	–	–	–	–
O=[N+]([O-])c1cccc(C2NCC(c3ccccc3Cl)c3c2[nH]c2ccccc32)c1 (stereo unspecified)	85	–	–	–
O=C(Nc1ccc(NC(=O)c2ccccc2O)cc1)Nc1ccc(F)cc1F	71.3	–	–	·
Cc1ccc(NC(=O)NCC2CCN(Cc3cccc(Cl)c3)CC2)cc1Cl	89	–	–	–
COc1ccc(/C(O)=C/c2nc3ccc(C(=O)NCCc4cccc(C)c4)cc3[nH]c2=O)cc1OC	72.8	–	–	–
Cc1ccc(OCC(O)Cn2c3ccccc3c3ccccc32)cc1 (stereo unspecified)	–	–	–	–
CC1CCN(c2nnc(N)s2)CC1	–	–	–	–
Cc1cc(NC(=O)/C(C#N)=C/c2ccc(-c3cccc(C(F)(F)F)c3)o2)n(-c2ccccc2)n1	84.8	–	–	–
CCCCc1nc2sc3c(SCCN(C)C)ncnc3c2c2c1CCC2	–	–	–	·
CCOC(=O)C1(S(=O)(=O)c2ccc(Cl)cc2)CCN(Cc2ccc(C)cc2)CC1	74	–	–	–
COc1cc(C2C(C#N)=C(N)Oc3n[nH]c(C)c32)cc2c1OCO2 (stereo unspecified)	–	–	–	–
COc1ccc(C2SCC(=O)N2CC23CC4CC(CC(C4)C2)C3)cc1 (stereo unspecified)	86	–	–	–
CC(O)CNc1nc2sc3c(c2c(=O)n1CCc1ccccc1)CCCCC3 (stereo unspecified)	91.1	–	–	–
Fc1ccc(NC(=S)NC2CCN(Cc3ccccc3)CC2)cc1	–	–	–	–
C[C@@H]1C[C@@H]2OC(=O)[C@]3(C)[C@H]2[C@@H](OC3(C)O)[C@]2(C)C(=O)C=C[C@H]12 (stereo partly specified)	–	·	·	·
Cn1c(=O)oc2cc(S(=O)(=O)N3CCC(C(=O)NCc4cccs4)CC3)ccc21	74.7	–	–	–
Nc1ccc(-c2nc3c(Cl)cc(N)cc3[nH]2)cc1	87.8	–	–	–
CC(C)NC(=O)NC(=O)COC(=O)c1ccc(OC(F)(F)F)cc1	84.3	–	–	–
COCC(C)NC(=O)CCS(=O)(=O)c1nc(-c2ccc(OC)cc2)cc(C(F)(F)F)n1 (stereo unspecified)	–	–	–	–
COC(=O)c1ccc(N2C(=O)CC(SCC(=O)Nc3ccc(OC)cc3)C2=O)cc1 (stereo unspecified)	–	–	–	·
CCNc1nc(Sc2ccc(C)cc2)cc(C(F)(F)F)n1	86.8	–	–	–
COCCn1c(C)cc(C2=NNC(=NC3CC3)SC2)c1C	103.2	–	–	–
CC(=O)NC(O)C(=O)c1ccccc1 (stereo unspecified)	–	–	–	–
N#Cc1nc(-c2ccccc2F)oc1NC1CCCCC1	80	–	–	–
O=C(NCC1OCCc2ccccc21)c1ccc(NC(=O)c2ccc(Cl)cc2Cl)cc1 (stereo unspecified)	98	–	–	–
SMILES	CHOP inh	S1P4 ag	S1P4 antag	Hsp70 act
COc1ccccc1-c1coc2c(CN3CCN(C)CC3)c(O)ccc2c1=O	·	–	–	–
Cc1cc(Br)ccc1SCC(=O)OC/C(O)=C(\C#N)c1nc2ccccc2[nH]1	101.5	–	–	·
Cc1ccc(-n2ncc3c(=O)n(-c4ccc(C)c(C)c4)c(C)nc32)cc1	73	–	–	–
COc1ccc(/C=N/Nc2ncccc2[N+](=O)[O-])c(OC)c1	–	–	–	–
Cc1ccc(NS(=O)(=O)c2ccc(C3CCCCC3)cc2)cc1	95	–	–	–
CCN(CC)S(=O)(=O)c1ccc(Cl)c(C(=O)Nc2ccc(Cl)cc2[N+](=O)[O-])c1	79.3	–	–	–
Cc1cc(=O)oc2ccc(OCC(=O)N3CCC(C)CC3)cc12	–	–	–	–
CC(CNCc1ccc2c(c1)OCO2)NCc1ccc2c(c1)OCO2 (stereo unspecified)	85.3	–	–	–
C1CCC(C(CC2CCCCN2)C2CCCCC2)CC1 (stereo unspecified)	99	–	–	–
COc1ccc(Cc2nnc(Nc3ccc4c(c3)OCCO4)[nH]c2=O)cc1	–	–	–	–
N#CC(c1ccc(Cl)cc1)c1nc2ccccc2nc1C(F)(F)F (stereo unspecified)	–	–	–	–
CC(=O)N1CC=C2C(C#N)=C(N)C(C#N)(C#N)C(CCc3ccccc3)C2C1 (stereo unspecified)	73	–	–	–
